These results are taken from PubChem BioAssay (NCATS).

A number with no mark means an inactive call. Results filed as inconclusive are left out. Calls of active or inactive are those of the source. Unless noted, calls follow the shape of the dose curve; as a rule, active = well fitted curve in the direction sought with a large enough effect; inconclusive = small, poorly fitted or top-dose-only effect, or another doubt; inactive = no such curve, though single readings can be large; an effect the other way counts as inactive or inconclusive.

The target in test [1] is Mitogen-activated protein kinase 10 (Mus musculus) (UniProt Q61831). Description: JNK3 AlphaScreen Assay (AID 530; active = well fitted curve in either direction with a large enough effect, not every such curve was filed as active;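 also: kinase came from lysate of stimulated human HepG2 cells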;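 as to activity change, negative = inhibition: signal reports phosphorylation of biotinylated GST-cJun 1-79 at Ser73 with 10 µM ATP; % is scaled to controls: 0 for no effect and ±100 for the full control effect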). The gist of the method: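 JNK3 came from HepG2 lysates pre-activated with IL-1beta and TNF-alpha and phosphorylated biotinylated GST-cJun (1-79) at 10 uM ATP, pH 7.6, room temperature. Compounds were titrated. AlphaScreen signal used anti-phospho-cJun (Ser73) antibody.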
(Bead proximity is the source of the signal in Alpha formats.)

Test [2] in a line: Cell Viability - N2a (AID 540). Also: nearly all actives have a fitted effect of over 45% in size.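 As to activity change, negative = cytotoxicity: plate controls were DMSO alone for no effect and tamoxifen control for full effect.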 The conditions noted are these: N2a mouse neuroblastoma cell viability; activity change, negative = cytotoxicity: at 92.2 µM (top of the series). The gist of the method: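 First, 1500 N2a cells per well incubate 5 hr at 37 °C; next, compounds are added and incubated 40 hr at 37 °C; finally CellTiter-Glo is added and luminescence read after 20 min, with AC50 derived by Hill modeling.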

The nature of test [3]: Cell Viability - H-4-II-E (AID 543). Also: nearly all actives have a fitted effect of over 35% in size. The gist of the method:
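Here, cytotoxicity is measured in the rat hepatoma line H-4-II-E as loss of intracellular ATP after 40 hr compound treatment, detected by luciferase luminescence.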

Test [4] is described as follows: Cell Viability - SH-SY5Y (AID 544). Also: nearly all actives have a fitted effect of over 55% in size.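 As to viability change, negative = cytotoxic: 0% = DMSO alone and -100% = 100 µM tamoxifen.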 The conditions noted are these: SH-SY5Y neuroblastoma cell viability; viability change, negative = cytotoxic: at 92.2 µM (top of the series). In outline:
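Cytotoxicity is scored as a concentration-dependent fall in intracellular ATP in human SH-SY5Y cells treated 40 hr in complete culture medium. Potency is expressed as AC50 from a Hill equation fit.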

For test [5], the target named is Glucocorticoid receptor (Homo sapiens) (UniProt P04150). Kind of test: GR-GFP Redistribution (AID 450;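 active = compounds whose dose series gives a full or clear partial fitted curve of increased nuclear translocation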). The settings on record: U2OS GR-GFP nuclear translocation, laser cytometry, 2 h.
Glucocorticoid receptor (Homo sapiens), sequence (P04150 whole entry, looked up): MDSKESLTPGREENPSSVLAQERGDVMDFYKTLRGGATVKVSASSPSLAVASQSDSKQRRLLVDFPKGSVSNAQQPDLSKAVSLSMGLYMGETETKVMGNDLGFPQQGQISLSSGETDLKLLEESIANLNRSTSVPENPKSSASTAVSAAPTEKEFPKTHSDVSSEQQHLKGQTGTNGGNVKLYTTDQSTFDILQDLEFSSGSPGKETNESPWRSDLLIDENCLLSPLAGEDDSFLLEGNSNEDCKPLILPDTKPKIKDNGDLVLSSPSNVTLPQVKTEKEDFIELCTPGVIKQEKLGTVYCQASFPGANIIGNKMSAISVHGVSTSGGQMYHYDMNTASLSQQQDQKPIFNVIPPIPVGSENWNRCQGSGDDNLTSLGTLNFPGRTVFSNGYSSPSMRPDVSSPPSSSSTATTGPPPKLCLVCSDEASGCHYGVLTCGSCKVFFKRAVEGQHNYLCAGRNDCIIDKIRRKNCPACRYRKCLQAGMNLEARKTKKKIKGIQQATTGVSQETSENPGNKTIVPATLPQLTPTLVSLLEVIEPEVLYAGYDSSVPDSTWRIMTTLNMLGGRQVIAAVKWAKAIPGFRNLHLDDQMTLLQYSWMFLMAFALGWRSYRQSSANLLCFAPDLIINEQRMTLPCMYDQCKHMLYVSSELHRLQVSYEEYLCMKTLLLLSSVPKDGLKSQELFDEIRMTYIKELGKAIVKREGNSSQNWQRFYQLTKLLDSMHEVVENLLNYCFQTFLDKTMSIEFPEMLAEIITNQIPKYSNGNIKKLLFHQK
Test [6] shares this target. Description: GR-EFC Redistribution (AID 451; calls by dose curve). The settings on record: CHO-K1 GR-EFC translocation, beta-gal luminescence, 2 h. In outline:
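CHO-K1 cells stably expressing nuclear-localized β-gal enzyme acceptor and GR fused C-terminally to the enzyme donor fragment; ligand-driven nuclear translocation restores β-gal by complementation. Compounds titrated up to 46 uM final, 2 h at 37 °C; luminescence read.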

A short description of test [7]: Cell Viability - NIH 3T3 (AID 541). Also: nearly all actives have a fitted effect of over 25% in size.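 As to activity change, negative = cytotoxicity: plate controls were DMSO alone for no effect and tamoxifen positive control for full effect.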 The conditions noted are these: NIH 3T3 cell viability, qHTS; activity change, negative = cytotoxicity: at 92.2 µM (top of the series). The gist of the method: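 AC50 values reflect concentration-dependent loss of intracellular ATP in NIH 3T3 cells after 40 hr treatment in complete culture medium, quantified by luciferase-based luminescence.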
On the technique in general: Quantitative high-throughput screening tests each substance at several concentrations.

Test [8] can be described thus: Cell Viability - HUV-EC-C (AID 542). Also: nearly all actives have a fitted effect of over 35% in size. As to activity change, negative = cytotoxicity: % is scaled to controls: 0 for no effect and ±100 for the full control effect. In outline: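 Decrease in cellular ATP, quantified by luciferase luminescence, reflects toxicity in normal human vascular endothelial HUV-EC-C cells given compound for 40 hr in complete culture medium. Values are AC50s from concentration-response curves.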
Test [9] can be described thus: Cell Viability - Renal Proximal Tubule (AID 545). Also: nearly all actives have a fitted effect of over 40% in size.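 As to activity change, negative = cytotoxicity: 0% = DMSO only and -100% = 100 µM tamoxifen.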 The settings on record: renal proximal tubule cells viability, primary cells of rat origin; activity change, negative = cytotoxicity: at 91.7 µM (top of the series). The gist of the method: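 Rat renal proximal tubule primary cells, 1000/well, exposed to compounds for 40 hr at 37 °C in complete medium; cellular ATP read by CellTiter-Glo luminescence. AC50 from concentration-response fitted with standard Hill equation.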
Potency is read from the fitted curve at half-maximal effect.

In the case of `CC(C)NCC(O)COc1cccc2ccccc12` (stereo unspecified), the Potency result in test [1], in test [2] and in [4] was “inactive” in each case. The Potency in [3] was 39.8 µM (active).

As to `O=Nc1ccc2oc(=O)ccc2c1`, the Potency in [5] and in test [6] was above 46 µM throughout. For the same compound, in [1], the Potency entry was “inactive”.

With `O=C(O)[C@@H]1C[C@@H](C(=O)O)N1`, the Potency in test [5] and in [6] was above 46 µM in each case. Further, the Potency result in [1] is “inactive”.

As for `C[C@@H](NC(=O)/C(C#N)=C/c1ccc(O)c(O)c1)c1ccccc1`, the Potency in test [5] is above 46 µM; in test [6], above 46 µM; in [1], 12.6 µM (active).

`Nc1ccc([N+](=O)[O-])cc1O`: the Potency entry in test [1], in [8], in test [3] and in [4] was “inactive” in each case. Also, in test [7], the Potency was 20 µM (active). In addition, the activity change, negative = cytotoxicity in [9] was -10.2%.

Turning to `O=C1CN(/N=C/c2ccc([N+](=O)[O-])o2)C(=O)N1`, the Potency entry in [1] and in test [8] was “inactive” throughout. Moreover, in test [2], the Potency is 31.6 µM (active). The activity change, negative = cytotoxicity in [7] was -97.7% (active).

Turning to `CN(C)c1ccc(C(=C2C=CC(=[N+](C)C)C=C2)c2ccccc2)cc1`, the Potency in [5] was above 46 µM; in test [6], above 9.22 µM; in test [2] it was 0.0316 µM (active); in [7] it was 0.2 µM (active); in test [8] it was 6.31 µM (active); in [3] it was 0.0794 µM (active). For the same compound, the figures for the Potency in test [4] and in [9] were 0.1 µM (active) and 0.2 µM (active), respectively. Besides, in [1], the activity change, negative = inhibition is -22.8% [at 11.4 µM].

Take `N.N.O=C(O)C1(C(=O)O)CCC1.[Pt]`: the Potency result in test [1] is “inactive”.

Regarding `C#C[C@]1(O)CC[C@H]2[C@@H]3CCc4cc(O)ccc4[C@H]3CC[C@@]21C`, the Potency result in test [1], in [2] and in [7] was “inactive” each time. Further, the Potency in test [3] was 20 µM (active); in [4] it was 31.6 µM (active).

In the case of `C[C@@H](CN1CCC(Cc2ccccc2)CC1)[C@@H](O)c1ccc(O)cc1`, the Potency in [5] and in test [6] was above 46 µM throughout. In test [1], the Potency result is “inactive”.

For `CC(C)NC[C@H](O)COc1cccc2[nH]ccc12`, the Potency in test [5] and in [6] was above 46 µM in each case. Moreover, the Potency result in test [1] was “inactive”.

Consider `O=c1cc(-c2ccccc2)oc2ccccc12`, for which the Potency result in [1], in [2], in [8] and in [4] was “inactive” throughout.

For the compound `O=C(O)c1cc(=O)c2ccccc2[nH]1`, the Potency in test [5] and in test [6] was above 46 µM each time. In test [1], the Potency result was “inactive”.

Turning to `S=c1[nH]c2ccccc2s1`, the Potency entry in test [1], in test [2], in test [8], in test [3] and in [4] was “inactive” in each case. Also, the activity change, negative = cytotoxicity was -146% (active) in test [7] and -20.5% in [9].

On to `O=C(O)/C=C\C(=O)O`, for which the Potency entry in [1], in test [2], in test [7], in test [8], in [3] and in [4] was “inactive” in each case. The activity change, negative = cytotoxicity in test [9] is -6.17%.

For the compound `CN(C)c1ccc(N=NS(=O)(=O)O)cc1`, the Potency entry in [1] and in test [8] was “inactive” each time. The Potency is 31.6 µM (active) in test [2] and 0.126 µM (active) in test [3]. Besides, in test [9], the activity change, negative = cytotoxicity was 12.3%.

For the compound `O=C(O)c1cc(O)c(O)c(O)c1`, the Potency entry in test [1], in [2] and in test [8] was “inactive” throughout. Further, the results for the activity change, negative = cytotoxicity in test [7] and in test [9] were -98.1% (active) and -19.1%, respectively.

Turning to `COc1cc(CNC(=O)CCCC/C=C/C(C)C)ccc1O`, the Potency entry in test [1], in test [2] and in test [3] was “inactive” each time. For the same compound, the Potency in test [7] is 5.01 µM (active). In test [9], the activity change, negative = cytotoxicity was -16.6%.

As to `N#C/C(=C\c1ccc(O)c(O)c1)C(=O)c1ccc(O)c(O)c1`, the Potency in [5] and in [6] was above 46 µM throughout.

Regarding `O=S(=O)(c1cccc2c(I)cccc12)N1CCCNCC1`, the Potency in test [5] and in test [6] was above 46 µM throughout. Also, in test [1], the Potency entry was “inactive”.

Turning to `N=C(N)SCCc1ccc(CCSC(=N)N)cc1`, the Potency in test [5] and in test [6] was above 46 µM throughout. In addition, the Potency entry in test [1] was “inactive”.

As for `Oc1ccccc1O`, the Potency is above 46 µM in test [5], above 46 µM in [6], 1.26 µM (active) in test [7] and 10 µM (active) in test [4]. Also, the Potency entry in [1] and in test [8] was “inactive” throughout. For the same compound, in [9], the activity change, negative = cytotoxicity was -24.1%.

In the case of `COc1ccccc1N1CCN(CCN(C(=O)c2ccc(I)cc2)c2ccccn2)CC1`, the Potency in [5] and in [6] was above 46 µM in each case. The Potency result in test [1] was “inactive”.

As for `N=c1ccn2c(n1)O[C@H]1[C@H](O)[C@@H](CO)O[C@H]12`, the Potency in test [5] and in [6] was above 46 µM in each case. Further, in test [1], the Potency entry was “inactive”.

For `COC1=C(OC)C(=O)c2ccccc2C1=O`, the Potency in test [5] and in test [6] was above 46 µM in each case.

For `CCCCCCCC/C=C\CCCCCCCC(=O)NCCO`, the Potency in test [5] and in test [6] was above 46 µM in each case. For the same compound, the Potency result in test [1] was “inactive”.

Consider `Nc1ccc(O)c([N+](=O)[O-])c1`, for which the Potency result in test [1], in test [8] and in [3] was “inactive” in each case. For the same compound, in test [7], the Potency was 25.1 µM (active). Also, in [9], the activity change, negative = cytotoxicity is 0.95%.
